E-sel TNF inh = TNF alpha driven E-selectin expression inhibition. HUVEC TNFa-induced E-selectin immunofluorescence, high content. inhibition, % at 2 µM. 120,000 compounds, 0.71% hits. AID 1246;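 active means inhibition above the batch mean plus 3 SD, and confirmed as a hit on visual image review, cut at about 43% in these data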;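 further: 0% = TNF-stimulated DMSO wells and 100% = unstimulated control wells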
VCAM1 TNFa inh = reduces TNF alpha induced VCAM1 expression in HUVEC. HUVEC TNFa-induced VCAM-1 immunofluorescence, high-content imaging. inhibition, % at 2 µM. 95,000 compounds, 0.48% hits;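 active means inhibition above the batch mean plus 3 SD, with images confirmed as a hit by eye, cut at about 37% in these data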;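 further: 0% = TNF-stimulated DMSO wells and 100% = unstimulated control wells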
F-actin modifier = cytoskeleton assembly modification; HUVEC TNFa F-actin phalloidin imaging, high content; inhibition, % at 2 µM; 91,000 compounds, 0.18% hits;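 active means inhibition above the batch mean plus 3 SD and confirmed as a hit by visual image inspection, cut at about 30% in these data, passing the limit was not always enough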
HUVEC tox TNFa = HUVEC cytotoxicity counter-screen, TNF alpha stimulated. HUVEC TNFalpha-stimulated, Hoechst cell count, imaging. cell count reduction, % at 2 µM. 93,000 compounds, 0.17% hits. AID 848;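 active means cell count reduction exceeding the screen mean by over 5 SD, scaled to untreated wells per plate, cut at about 78% in these data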;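 further: cells counted after 24 h of TNF alpha exposure following the 1 h pretreatment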
* marks the source's active call; other numbers are inactive results; / = no result shown. Sampled rows, rich in hits. Any-hit rate of the full collection: about 1%.

SMILES | E-sel TNF inh | VCAM1 TNFa inh | F-actin modifier | HUVEC tox TNFa
CCOC(=O)c1sc2nccc(OC)c2c1N=CNOC | 6 | / | / | /
COc1ccc(/C(C)=N/OCC(=O)N2CC3(C)CC2CC(C)(C)C3)cc1 (stereo unspecified) | 94* | / | / | /
CC1(CC(=O)N/N=C/c2cc3c(cc2Br)OCO3)OCCO1 | -35 | / | / | /
N#Cc1ccc(NC(=S)NCCN2CCOCC2)cc1 | -36 | / | / | /
CCn1cc(C(=O)NCc2ccco2)c(=O)c2cc(S(=O)(=O)N3CCc4ccccc4C3)ccc21 | 100* | -3 | -31 | -13
Cc1cc(C)n(-c2nc(-c3cccc(Cl)c3)cs2)n1 | / | 90* | -28 | 86*
CCOC(=O)CCS(=O)(=O)c1nc(-c2ccccc2)cc(C(F)(F)F)n1 | 48 | 38 | -17 | 15
CCOC(=O)c1c(C)c(C(=O)O)n(C)c1C | / | -3 | 76* | -28
COCC(C)NC(=O)CCS(=O)(=O)c1nc(-c2ccc(OC)cc2)cc(C(F)(F)F)n1 (stereo unspecified) | 83* | / | / | /
CCCc1nnc(SCC(=O)O)n1/N=C/c1ccc2c(c1)OCO2 | -6 | 48* | / | 49
CCC(=O)N1CCc2cc(S(=O)(=O)Nc3ccc4c(c3)OCCO4)ccc21 | -9 | -2 | -14 | 0
CCOc1ccc(N2CC(O)=C(c3ccccc3)C2=N)cc1 | 21 | / | / | /
COc1cc2[nH]cc(C(=O)NCCc3ccccc3)c(=O)c2cc1OC | 18 | 92* | -5 | -3
CCOC(=O)c1c(C)[nH]c(C(=O)NCc2ccco2)c1C | -64 | / | / | /
COC(=O)CN1C(=S)N(c2ccc(Cl)cc2)C(=O)C1CC(=O)Nc1ccc(Cl)cc1 (stereo unspecified) | 57* | / | / | /
COCCNC(=O)c1c[nH]c2cc(OC)c(OC)cc2c1=O | 3 | -1 | 22 | -22
CC(=O)N1CCN(Cc2nc3cc(NC(=O)c4ccccc4)ccc3n2C)CC1 | 5 | 26 | -3 | -6
O=C(NCc1ccccc1Cl)c1ccc2nc[nH]c2c1 | 8 | / | / | /
Cc1ccc(CNc2ccc(S(=O)(=O)N3CCOCC3)cc2[N+](=O)[O-])cc1 | 76* | / | / | /
CCN1c2ccccc2-c2nc3ccccc3n2C1c1cccnc1 (stereo unspecified) | 100* | -24 | 8 | -14
O=C(Cn1c(=O)c(=O)n(Cc2ccccc2)c2ccc(Cl)cc21)NCC1CCCO1 (stereo unspecified) | -20 | / | / | /
COc1ccc(S(=O)(=O)Cc2ccc(C(=O)N3CCOCC3)o2)cc1 | 95* | / | / | /
CCOC(=O)N1CCN(C(=O)C(C)(C)Oc2ccc(Cl)cc2)CC1 | / | 12 | 6 | -36
CNC(=S)N=Nc1c(O)[nH]c2ccc(C(C)C)cc12 | 68* | / | / | /
C=CS(=O)(=O)c1ccc(Oc2ccc(S(=O)(=O)C=C)cc2)cc1 | 100* | / | / | /
SMILES | E-sel TNF inh | VCAM1 TNFa inh | F-actin modifier | HUVEC tox TNFa
CC1=C([N+](=O)[O-])C(c2ccccc2)C2=C(N1)c1ccccc1C2=O (stereo unspecified) | -9 | 44* | 9 | 47
O=C(Cn1ncc2c(=O)oc3ccccc3c21)N1CCc2ccccc2C1 | 90* | / | / | /
N#CC(C#N)=C1C=CC=CN1/C(=C\c1ccccc1Cl)C(=O)c1ccccc1 | 69* | / | / | /
Cn1c(=O)cc(N)n(Cc2ccccc2)c1=O | -12 | / | / | /
Cc1nc2cc(C(=O)NCc3cccnc3)ccc2n1-c1ccc(F)cc1F | 13 | / | / | /
Nc1sccc1C(=O)c1ccc(Cl)cc1 | -2 | 92* | 30 | -62
COc1cc(NC(=S)NC(C)=O)ccc1NC(=O)C(C)C | / | 68 | 12 | 95*
CCn1c2ccc(/C(C)=N\O)cc2c2cc(/C(C)=N\O)ccc21 | 100* | -1 | 37 | -7
COc1ccc(S(=O)(=O)N2CCC(O)(c3cccnc3)CC2)cc1OC | -11 | / | / | /
COc1ccc(NC(=S)N2CCC(c3nc4ccccc4o3)CC2)c(OC)c1 | -16 | / | / | /
CC(/C=N/NC(=O)c1cc(-c2ccc(Cl)cc2)nc2ccccc12)=C\c1ccco1 | 3 | 80* | -2 | 58
CC(C)Oc1cccc(C(=O)C2CCCN(C(=O)c3ccnn3C)C2)c1 (stereo unspecified) | -16 | / | / | /
CC(C)NC(=S)NCc1cccnc1 | 53 | / | / | /

Bioassay records: PubChem BioAssay, Columbia University Molecular Screening Center
